Test results from PubChem BioAssay (EPA / NIEHS).
Where “and” joins values, the source holds several entries; their conditions need not be identical. Identical values can stand only once. Where a structure was tested more than once in an assay, its records may differ in their call. Calls of active or inactive are those of the source. How the source made its calls: active means hit-call score of the fitted dose curve at least 0.9, where 1 is the maximum; inactive means score below 0.9.

Tests used:
[1] = BSK_LPS_PGE2: BioMAP Diversity Plus: LPS Assay for Prostaglandin E2 (PGE2) Biomarker Activity (AID 2283082); conditions: primary human HUVEC with PBMC; actives raise or lower the signal
Summary of the method: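 HUVEC plus PBMC co-culture stimulated with LPS; secreted PGE2 quantified by ELISA 24 h after chemical dosing. Activity fitted bidirectionally against DMSO as negative control and baseline; parallel SRB total-protein staining served as cytotoxicity check.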

[2] = read-out: Macrophage colony-stimulating factor (MCSF), CSF1 (gene 1435); test: BSK_LPS_MCSF: BioMAP Diversity Plus: LPS Assay for Macrophage colony-stimulating factor (MCSF) Biomarker Activity (AID 2283083); conditions: primary human HUVEC with PBMC; actives raise or lower the signal
Summary of the method: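 HUVEC–PBMC co-culture, M-CSF measured by ELISA 24 h after chemical dosing. Fitted in both directions relative to DMSO as negative control; overt cytotoxicity assessed by SRB total-protein staining in parallel cultures.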

[3] = read-out: Tissue Factor, F3 (gene 2152); test: BSK_LPS_TissueFactor: BioMAP Diversity Plus: LPS Assay for Tissue Factor Biomarker Activity (AID 2283084); conditions: primary human HUVEC with PBMC; actives raise or lower the signal
Summary of the method: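 Human umbilical vein endothelial cells co-cultured with PBMC were dosed with compound. Cell-surface CD142 was measured by ELISA 24 h later. Activity was fitted bidirectionally against DMSO, with SRB total-protein staining in parallel cultures for cytotoxicity.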

[4] = read-out: Tumor necrosis factor (Homo sapiens) (UniProt P01375); test: BSK_LPS_TNFa: BioMAP Diversity Plus: LPS Assay for Tumour Necrosis Factor alpha (TNFa) Biomarker Activity (AID 2283085); conditions: primary human HUVEC with PBMC; actives raise or lower the signal
Summary of the method: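 Human umbilical vein endothelial cells co-cultured with PBMC were exposed to test chemical and TNFa measured by ELISA 24 h after dosing. Bidirectional curve fitting was done relative to DMSO as negative control and baseline.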

CD38, CD38 (gene 952) = test: BSK_SAg_CD38: BioMAP Diversity Plus: SAg Assay for CD38 Biomarker Activity (AID 2283087); conditions: primary human HUVEC with PBMC; actives raise or lower the signal
Summary of the method: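 Fluorescence ELISA of cell-surface CD38 served as the read-out, with either increase or decrease fitted against DMSO controls. Cells were a human umbilical vein endothelium plus PBMC co-culture under SEB/TSST-1 stimulation, measured 24 h after dosing.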

CD40, CD40 (gene 958) = test: BSK_SAg_CD40: BioMAP Diversity Plus: SAg Assay for CD40 Biomarker Activity (AID 2283088); conditions: primary human HUVEC with PBMC; actives raise or lower the signal
Summary of the method: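 HUVEC plus PBMC co-culture, superantigen-activated, with CD40 read by ELISA 24 h after dosing. Curves fitted in both directions against DMSO. Overt cytotoxicity checked by parallel SRB total-protein staining.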

CD69, CD69 (gene 969) = test: BSK_SAg_CD69: BioMAP Diversity Plus: SAg Assay for CD69 Biomarker Activity (AID 2283089); conditions: primary human HUVEC with PBMC; actives raise or lower the signal;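 on AC50: cell surface CD69 protein quantified by ELISA with fluorescence detection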
Summary of the method: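 Primary human vascular co-culture (umbilical vein endothelium with peripheral blood mononuclear cells) exposed to test chemical for 24 h. CD69 levels quantified by fluorescence ELISA; DMSO served as negative control for bidirectional fitting.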

[5] = read-out: Monocyte Chemoattractant Protein-1 (MCP1), CCL2 (gene 6347); test: BSK_SAg_MCP1: BioMAP Diversity Plus: SAg Assay for Monocyte Chemoattractant Protein-1 (MCP1) Biomarker Activity (AID 2283090); conditions: primary human HUVEC with PBMC; actives raise or lower the signal
Summary of the method: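 MCP-1 levels in the endothelial–PBMC SAg co-culture were quantified by ELISA at 24 h post-dosing; both increases and decreases versus DMSO scored. Cytotoxicity monitored by SRB total protein in parallel cultures.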

[6] = read-out: E-selectin (Homo sapiens) (UniProt P16581); test: BSK_SAg_Eselectin: BioMAP Diversity Plus: SAg Assay for Eselectin Biomarker Activity (AID 2283091); conditions: primary human HUVEC with PBMC; actives raise or lower the signal
Summary of the method: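 Human umbilical vein endothelial cells co-cultured with peripheral blood mononuclear cells, SAg system. E-selectin is measured by ELISA 24 h after dosing and fitted bidirectionally against DMSO. Cytotoxicity is checked by SRB staining of parallel cultures.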

[7] = read-out: Monokine induced gamma interferon (MIG), CXCL9 (gene 4283); test: BSK_SAg_MIG: BioMAP Diversity Plus: SAg Assay for Monokine induced gamma interferon (MIG) Biomarker Activity (AID 2283092); conditions: primary human HUVEC with PBMC; actives raise or lower the signal
Summary of the method: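 Endothelial cells and PBMC were co-cultured, exposed to test chemicals, and sampled 24 h later. MIG was measured by ELISA, and responses were fitted in both directions relative to DMSO.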

[8] = BSK_SAg_PBMCCytotoxicity: PBMC Cytotoxicity Assessment in the BioMAP Diversity Plus: SAg Assay (AID 2283093); conditions: primary human HUVEC with PBMC;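 further: PBMC viability measured as Alamar Blue reduction fluorescence at 546/580 nm; fitted both ways against DMSO so a hit may be loss or gain of signal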
Summary of the method: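 HUVEC/PBMC co-culture; PBMC exposed to chemical 1 h before SEB and TSST-1 activation (20 ng/mL each), incubated 90 h, then Alamar Blue 6 h, fluorescence 546/580 nm. Bidirectional fit versus DMSO baseline.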

[9] = read-out: Interleukin-8 (IL8), CXCL8 (gene 3576); test: BSK_SAg_IL8: BioMAP Diversity Plus: SAg Assay for Interleukin-8 (IL8) Biomarker Activity (AID 2283094); conditions: primary human HUVEC with PBMC; actives raise or lower the signal
Summary of the method: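 Human umbilical vein endothelial cells co-cultured with peripheral blood mononuclear cells; IL-8 measured by ELISA 24 h after chemical dosing. Bidirectional concentration-response fitting used DMSO as negative control and activity baseline.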

[10] = BSK_SAg_Proliferation: Cell Proliferation Assessment in the BioMAP Diversity Plus: SAg Assay (AID 2283095); conditions: primary human HUVEC with PBMC;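 further: relative cell number as total protein by SRB absorbance in sub-confluent culture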
Summary of the method: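 Human umbilical vein endothelial cells co-cultured with peripheral blood mononuclear cells; total protein measured by sulforhodamine B staining (0.1% SRB after 10% TCA fixation), absorbance at 560 nm, at 96 h. Bidirectional fit against DMSO baseline.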

[11] = BSK_SAg_SRB: Viability Assessment in the BioMAP Diversity Plus: SAg Assay (AID 2283096); conditions: primary human HUVEC with PBMC;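 further: cells read one day after compound addition; hits may be either gain or loss of signal compared with DMSO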
Summary of the method: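 Human umbilical vein endothelial cells co-cultured with PBMC, read 24 h after compound dosing. Total protein measured by sulforhodamine B staining (0.1% SRB after 10% TCA fixation, absorbance 560 nm); bidirectional fit versus DMSO baseline.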

[12] = read-out: Vascular cell adhesion molecule 1 (VCAM1), VCAM1 (gene 7412); test: BSK_LPS_VCAM1: BioMAP Diversity Plus: LPS Assay for Vascular cell adhesion molecule 1 (VCAM1) Biomarker Activity (AID 2283086); conditions: primary human HUVEC with PBMC; actives raise or lower the signal
Summary of the method: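 Human umbilical vein endothelial cells co-cultured with peripheral blood mononuclear cells under LPS stimulation were exposed to test chemical for 24 h. VCAM-1 levels were then measured by ELISA, with bidirectional curve fitting relative to DMSO as negative control and baseline.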

Measured: AC50

Chain of Tumor necrosis factor (Homo sapiens) (P01375 whole entry, looked up): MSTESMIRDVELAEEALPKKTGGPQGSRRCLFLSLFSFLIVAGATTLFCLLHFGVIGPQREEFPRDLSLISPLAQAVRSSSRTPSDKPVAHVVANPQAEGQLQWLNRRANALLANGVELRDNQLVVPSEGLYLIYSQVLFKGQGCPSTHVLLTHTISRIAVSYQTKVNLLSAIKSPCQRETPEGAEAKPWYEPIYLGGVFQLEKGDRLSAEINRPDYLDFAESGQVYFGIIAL
Chain of E-selectin (Homo sapiens) (P16581 whole entry, looked up): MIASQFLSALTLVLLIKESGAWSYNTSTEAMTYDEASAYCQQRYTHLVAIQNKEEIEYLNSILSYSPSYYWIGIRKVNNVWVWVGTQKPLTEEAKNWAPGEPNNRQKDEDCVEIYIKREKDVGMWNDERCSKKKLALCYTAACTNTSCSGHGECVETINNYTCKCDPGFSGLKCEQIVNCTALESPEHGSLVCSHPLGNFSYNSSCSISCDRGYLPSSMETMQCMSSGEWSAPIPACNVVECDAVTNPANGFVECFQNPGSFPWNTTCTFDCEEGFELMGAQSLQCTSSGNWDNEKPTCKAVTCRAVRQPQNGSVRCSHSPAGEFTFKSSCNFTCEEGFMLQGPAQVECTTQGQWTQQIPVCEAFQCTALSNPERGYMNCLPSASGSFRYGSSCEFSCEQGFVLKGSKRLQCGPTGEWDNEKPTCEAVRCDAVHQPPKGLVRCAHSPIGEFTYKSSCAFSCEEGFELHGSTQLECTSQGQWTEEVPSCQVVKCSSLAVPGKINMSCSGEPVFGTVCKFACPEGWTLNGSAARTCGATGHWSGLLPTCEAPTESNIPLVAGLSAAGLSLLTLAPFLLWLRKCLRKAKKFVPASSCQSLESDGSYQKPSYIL

COc1cc(C=O)ccc1OC(=O)C(C)C
not listed: [12]
inactive: all other assays above

COC(=O)c1ccc(C)cc1
not listed: [1] | [12]
inactive: all other assays above

CCCCC(CC)COC(=O)/C=C\C(=O)OCC(CC)CCCC (centres undefined)
active: [10] 20 µM
not listed: [1] | [12]
inactive: all other assays above

CCc1c(C)cc(N)c(CC)c1N
not listed: [12]
inactive: all other assays above

O=C(O)C[C@H](O)C[C@H](O)/C=C/c1c(C2CC2)nc2ccccc2c1-c1ccc(F)cc1
active: [4] 3.17 µM | CD40, CD40 (gene 958) 216 nM | CD69, CD69 (gene 969) 109 nM | [6] 1.97 nM | [9] 4.1 nM | [10] 0.756 µM | [11] 104 nM
inactive: [1] | [2] | [3] | CD38, CD38 (gene 952) | [5] | [7] | [8]

C[C@H]1C[C@@H]2[C@H]([C@@H](O)C[C@@]3(C)[C@H]2CC[C@]3(O)C(=O)CO)[C@@]2(C)C=CC(=O)C=C12
inactive: [1] | [2] | [3] | [12] | CD38, CD38 (gene 952) | CD40, CD40 (gene 958) | CD69, CD69 (gene 969) | [5] | [7] | [8] | [11]
active: [3] 6440 nM | [4] 4.93 µM and 3.97 µM | [6] 3.1 µM and 1.1 µM | [9] 4.3 µM and 1.37 µM | [10] 2.49 µM and 6.67 µM
